Only some compounds are listed: those with a hit (about 2.9% of all), similar ones and a draw of the others.
EPAC1 ag val: Validation qHTS for agonist of cAMP-regulated guanine nucleotide exchange factor 3 (EPAC1); Rap guanine nucleotide exchange factor 3 (Homo sapiens), O95398; EPAC1 Rap1b BODIPY-GDP exchange, fluorescence; Potency, µM, inactives show max response, positive = active, most hits filed as activators; hit rate 1% among 16,000; AID 1645883, 2021; also: nearly all actives have a fitted effect of over 70% in size
Target sequence (O95398 whole entry, looked up): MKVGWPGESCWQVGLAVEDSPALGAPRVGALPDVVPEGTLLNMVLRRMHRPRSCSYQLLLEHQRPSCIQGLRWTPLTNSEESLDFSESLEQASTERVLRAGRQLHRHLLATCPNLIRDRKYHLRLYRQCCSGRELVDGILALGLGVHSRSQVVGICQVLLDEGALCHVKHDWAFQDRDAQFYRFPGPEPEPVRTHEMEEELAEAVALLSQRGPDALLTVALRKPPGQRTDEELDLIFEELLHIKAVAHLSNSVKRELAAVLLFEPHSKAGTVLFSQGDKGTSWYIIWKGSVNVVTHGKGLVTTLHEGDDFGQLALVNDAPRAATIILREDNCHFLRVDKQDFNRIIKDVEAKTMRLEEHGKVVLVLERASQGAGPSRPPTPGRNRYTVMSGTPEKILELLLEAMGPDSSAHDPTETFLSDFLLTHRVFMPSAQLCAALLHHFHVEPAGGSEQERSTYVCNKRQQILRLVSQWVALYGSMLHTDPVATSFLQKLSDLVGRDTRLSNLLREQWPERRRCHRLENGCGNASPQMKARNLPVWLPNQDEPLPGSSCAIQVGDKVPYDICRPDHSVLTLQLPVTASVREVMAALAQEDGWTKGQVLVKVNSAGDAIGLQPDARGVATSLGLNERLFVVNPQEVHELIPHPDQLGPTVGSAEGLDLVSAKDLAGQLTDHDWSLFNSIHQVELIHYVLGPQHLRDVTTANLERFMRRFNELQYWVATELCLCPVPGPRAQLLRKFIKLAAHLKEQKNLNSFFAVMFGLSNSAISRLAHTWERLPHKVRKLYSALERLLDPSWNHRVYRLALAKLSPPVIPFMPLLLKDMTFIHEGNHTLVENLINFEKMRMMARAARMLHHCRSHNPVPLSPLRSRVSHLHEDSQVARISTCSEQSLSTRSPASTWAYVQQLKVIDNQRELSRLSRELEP
EPAC2 ant val: Validation qHTS for antagonist of cAMP-regulated guanine nucleotide exchange factor 4 (EPAC2). Rap guanine nucleotide exchange factor 4 (Homo sapiens), Q8WZA2. EPAC2 Rap1B BODIPY-GDP exchange, fluorescence. Potency, µM (highest dose often 112 µM), inactives show at the highest dose activity, negative = inhibition, most hits filed as inhibitors. hit rate 1.7% among 16,000;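 also: 100% = activation by cAMP agonist control; nearly all actives have a fitted effect of over 40% in size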
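Normalized against a 6.5 mM cAMP agonist control, compounds were tested on 100 nM EPAC2 exchanging Rap1B-bound BODIPY-GDP (250 nM) for 50 uM GDP. Fluorescence drop (ex 480, em 540 nm) was tracked at room temperature over 30 min at 5-min intervals.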
* marks the source's active call; other numbers are inactive results; i = inactive; ? = inconclusive; ! = not active in a repeat; [ ] = dose if it differs, or a comment. Calls follow the shape of the dose curve; as a rule, active = well fitted curve in the direction sought with a large enough effect; inconclusive = small, poorly fitted or top-dose-only effect, or another doubt; inactive = no such curve, though single readings can be large; an effect the other way counts as inactive or inconclusive. Unless noted, % is scaled to controls: 0 for no effect and ±100 for the full control effect; potency is read from the fitted curve at half-maximal effect.

SMILES | EPAC1 ag val | EPAC2 ant val
CN(C)c1ncc2nc(-c3cc(F)cc(F)c3)c(=O)n(Cc3cccs3)c2n1 | 112µM* | -22.0%
O=C(Oc1ccccc1)N1CCC2(CCCN(c3cccc(-c4ccccc4)c3)C2)CC1 | ? | -19.3%
COc1cccc(-c2nc(NCc3ccccc3OC)c3ccccc3n2)c1 | ? | -23.3%
Cc1cccc(N(C)C(=S)Oc2ccc3c(c2)CCC3)c1 | 23.9% | -12.1%
COc1ccccc1CNc1ccnc(-c2cccc(C#N)c2)n1 | 5.4% | ?
C=C[C@](C)(O)CCC1C(=C)CC(OC(C)=O)C2C(C)(C)CCCC12C (some centres undefined) | -115.8% | 10µM*
CC(=O)C[C@H]1c2cc(C(F)(F)F)ccc2S(=O)(=O)N1Cc1ccccc1 | 22.2% | ?
CC(C)(C)[C@H]1CCC(=O)N([C@H](CN=[N+]=[N-])Cc2ccccc2)CC1 | -84.3% | 56.2µM*
C[C@@H]1C[C@H]2C3C[C@H](F)C4=CC(=O)C=CC4(C)[C@@]3(F)[C@@H](O)CC2(C)[C@@]1(O)C(=O)COC(=O)C(C)(C)C (some centres undefined) | -11.7% | -2.1%
O=c1c(-c2cccs2)nc2cnc(Oc3ccccc3)nc2n1Cc1cccs1 | 10.8% | -22.4%
COCCn1c(=O)c(-c2ccc(F)cc2)nc2cnc(Nc3cccc(OC)c3)nc21 | 22.3% | -10.4%
CN(C)C(=O)[C@@H]1C[C@@H](Sc2nc3ccccc3[nH]2)CN1Cc1ccnc2ccccc12 | -7.1% | ?
C[C@@H]1CN(Cc2ccc3c(c2)CN(Cc2nc(-c4ccccc4)cs2)CCO3)C[C@H](C)O1 | 9.9% | -6.8%
CC(C)CCC[C@@H](C)[C@H]1CC(=O)C2=C3CC[C@H]4C[C@@H](O)CC[C@]4(C)[C@H]3CC[C@@]21C | -31.7% | 5.4%
Cc1cccc(CN2Cc3cccc4c3[C@H](C=CC4)CC2=O)c1 | 2.7% | 31.6µM*
COc1cccc(Nc2ncc3nc(-c4cc(F)cc(F)c4)c(=O)n(CCC#N)c3n2)c1 | 112µM* | ?
Cn1cc(-c2nc3cnc(N4CCOCC4)nc3n(CCC#N)c2=O)c2ccccc21 | 112µM* | 12.2%
O=c1c(-c2cccs2)nc2cnc(N3CCOCC3)nc2n1Cc1ccc(F)cc1 | 1.3% | -1.1%
COc1ccc(OC)c2c(/C=C/c3c[nH]c4ccccc34)ccnc12 | -26.6% | -9.1%
COC(=O)[C@H]1[C@H]2C[C@@H]3c4[nH]c5cc(OC)ccc5c4CCN3C[C@H]2C[C@H](OC)[C@@H]1OC | 3.2% | 20.3%
CC(C)=CCc1c(O)cc(C)oc1=O | -11.6% | 0.0%
COc1cccc(N2[C@@H](CC(C)=O)c3cc(C(F)(F)F)ccc3S2(=O)=O)c1 | -1.9% | ?
Cc1cc2nc(N3CCCN(Cc4cccn4-c4ncccn4)CC3)nc(C)c2cc1C | 7.1% | -20.1%
Oc1ccc(Cl)cc1Sc1cc(Cl)ccc1O | -30.4% | 50.1µM*
O=C(CN1CCN(Cc2ccc3c(c2)OCO3)CC1)N1c2ccccc2Sc2ccccc21 | 11.2% | -22.6%
SMILES | EPAC1 ag val | EPAC2 ant val
Nc1cc(-c2ccncc2)c[nH]c1=O | ? | 35.5µM*!
COC(=O)c1c(Cl)c(Cl)c(C(=O)OC)c(Cl)c1Cl | ? | -21.8%
COc1cccc(Nc2ncc3nc(-c4ccccc4)c(=O)n(C4CC4)c3n2)c1 | -37.1% | -11.6%
CCCCCCCCCCCCCCCCCCOCC(COP(=O)([O-])OCC[N+](C)(C)C)OC (centres undefined) | -23.5% | 7.3%
O=C1C[C@H]2C=CCc3cccc(c32)CN1Cc1ccc(F)cc1 | 25.6% | ?
COc1cccc(Nc2ncc3ncc(=O)n(Cc4cccs4)c3n2)c1 | 112µM* | -13.6%
Cc1c(C(=O)NCC2COCCO2)cnn1-c1ncc2c(n1)-c1ccccc1CC2 (centres undefined) | -5.7% | -1.7%
